In PubChem BioAssay (EPA / NIEHS) one finds outcome and AC50 data, which are given here for 40 compounds.

The source made the active and inactive calls. The calls were made as follows: active = hit-call score of the fitted dose curve at least 0.9, where 1 is the maximum; inactive = score below 0.9.

The target of the test is Transcriptional activator Myb (Homo sapiens) (UniProt P10242). Description: ATG_Myb_CIS: Attagene CIS-FACTORIAL HepG2 Assay for human Myeloblastosis (Myb) Proto-Oncogene Transcription Factor (AID 2282986). As to conditions: HepG2 Attagene CIS-FACTORIAL Myb reporter transcription; actives raise or lower the signal. Here is the method: ATG_CIS is a cell-based, multiplexed-readout assay that uses HepG2, a human liver cell line, with measurements taken at 24 hours after chemical dosing in a 24-well plate.ATG_Myb_CIS is one of 52 assay component(s) measured or calculated from the ATG_CIS assay. It is designed to make measurements of mRNA induction, a form of inducible reporter, as detected with fluorescence intensity signals by Reverse transcription polymerase chain reaction (RT-PCR) and Capillary electrophoresis technology.Data from the assay component ATG_Myb_CIS was analyzed into 1 assay endpoint. This assay endpoint, ATG_Myb_CIS, was analyzed with bidirectional fitting relative to DMSO as the negative control and baseline of activity. Using a type of inducible reporter, measures of mRNA for gain or loss-of-signal activity can be used to understand the reporter gene at the transcription factor-level as they relate to the gene MYB. Furthermore, this assay endpoint can be referred to as a primary readout, because this assay has produced multiple assay endpoints where this one serves a reporter gene function. To generalize the intended target to other relatable targets, this assay endpoint is annotated to the dna binding intended target family, where the subfamily is MYB proteins.
Sequence of Transcriptional activator Myb (Homo sapiens) (P10242 whole entry, looked up): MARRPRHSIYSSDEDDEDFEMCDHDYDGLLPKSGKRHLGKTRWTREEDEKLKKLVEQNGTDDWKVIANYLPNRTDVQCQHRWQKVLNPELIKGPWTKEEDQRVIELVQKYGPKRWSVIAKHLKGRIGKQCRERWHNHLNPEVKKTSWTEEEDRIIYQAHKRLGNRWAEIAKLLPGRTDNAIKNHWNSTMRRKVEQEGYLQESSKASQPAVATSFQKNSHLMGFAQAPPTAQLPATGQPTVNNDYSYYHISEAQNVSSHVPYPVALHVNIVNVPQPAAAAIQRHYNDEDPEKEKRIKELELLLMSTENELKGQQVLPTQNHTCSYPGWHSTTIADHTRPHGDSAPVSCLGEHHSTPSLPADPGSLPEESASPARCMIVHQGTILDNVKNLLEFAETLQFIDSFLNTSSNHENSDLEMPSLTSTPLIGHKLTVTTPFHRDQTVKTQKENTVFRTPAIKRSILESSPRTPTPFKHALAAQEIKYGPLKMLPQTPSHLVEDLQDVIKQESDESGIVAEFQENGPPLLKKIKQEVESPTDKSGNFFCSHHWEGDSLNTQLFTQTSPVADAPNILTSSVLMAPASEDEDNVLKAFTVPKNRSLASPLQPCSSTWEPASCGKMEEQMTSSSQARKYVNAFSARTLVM
Human liver HepG2 cells are transiently transfected with multiple reporter transcription units (MRTUs) in 6-well plates using FuGene 6 reagent (Roche; 3 ml FuGene/1 mg DNA). The MRTU constructs are regulated by a cis-regulating element (promoter). […] A major difference between the CIS and TRANS system is that in CIS activities of endogenous TFs are measured, whereas the TRANS assay evaluates changes in activities of exogenous, chimeric NR-Gal4 proteins. […] At the end of 24 hour incubation, total RNA was isolated using TriZol reagent (Invitrogen). The isolated RNA is then reverse-transcribed using oligo(dT) primer and Mo-MLV reverse transcriptase (Invitrogen) with DNAse I (Ambion) treatment for 30 min. The one-tenth of the produced cDNA was amplified by PCR using Taq DNA polymerase (Invitrogen) and two reporter sequence-specific primers. The PCR products were fluorescently labeled by primer extension with 6-arboxyfluorescein (6-FAM) 5'-labeled reporter sequence-specific primer (2 min at 95 C, 20 s at 68 C and 10 min at 72 C) and these products were digested with 5U of HpaI (New England Biolabs) for 2h at 37 C. The fragments were purified using Qiaquick PCR columns (Qiagen), analyzed on an ABI 3130xL genetic analyzer (Applied Biosystems) with peak positions identified by using a set of X-rhodamine (ROX)-labeled MapMarker1000 molecular weight standards (BioVentures). The raw capillary electrophoresis data was processed using Attagraph software (Attagene).
Regarding `Cc1ccc([N+](=O)[O-])cc1N`, the result was inactive.

In the case of `CC(C)c1ccc2ncccc2c1`, the outcome was inactive.

As to `COC(=O)CC(C)CCC=C(C)C` (stereo not given), the outcome was inactive.

With `O=c1c(O)c(-c2ccc(O)cc2O)oc2cc(O)cc(O)c12`, the call was inactive.

Turning to `CC1=CCC2CC1C2(C)C` (stereo not given), the result was inactive.

For `[Cl][Sc]([Cl])[Cl]`, the compound was classed as inactive.

Turning to `CCCCOCC(C)O` (stereo not given), the compound was called inactive.

For the compound `CC1(C)[C@@H]2CC[C@@]1(C)C(=O)C2`, the call was inactive.

Regarding `CCN1CN(CC)CN(CC)C1`, the result was inactive.

`CC1=CC=C(C(C)C)CC1`: the call was inactive.

In the case of `C=C[Si](OCCOC)(OCCOC)OCCOC`, the outcome was inactive.

Take `CCCCC1CCC(=O)O1` (stereo not given): the compound was classed as inactive.

`CC1(C)C(=O)N(CO)C(=O)N1CO`: the result was inactive.

For the compound `Nc1ccc(O)c([N+](=O)[O-])c1`, the compound was called inactive.

As for `CCCCNC(=S)NCCCC`, the compound was called inactive.

Turning to `CCCCC(CC)COC(=O)/C=C/c1ccc(OC)cc1` (stereo not given), the call was inactive.

For `C1CNCCN1`, the compound was called inactive.

`CCC(C)c1ccccc1` (stereo not given): the result was inactive.

For `C/C=C/C=C/CCCCCCCO`, the compound was called inactive.

As to `CCCCCCOc1ccc(N)cc1`, the compound was classed as inactive.

With `CC(C)CO`, the call was inactive.

`C=CC(=O)OCCCCCCOC(=O)C=C`: the call was inactive.

As for `Nc1ccc(Cl)c(N)c1`, the compound was called inactive.

In the case of `CC1=CC(C)C(C=O)CC1` (stereo not given), the compound was called inactive.

Regarding `C[Si](C)(C)N[Si](C)(C)C`, the call was inactive.

Consider `CCCCCC1=CCCC1=O`, for which the call was inactive.

As to `CCOC(=O)c1ccc(C)cc1`, the compound was called inactive.

Regarding `CCN1CCCC1=O`, the call was inactive.

With `CC=CC(=O)OCC(C)C`, the result was inactive.

The AC50 is the concentration giving half of the maximal activity seen. Consider `O=C(O)c1cc(O)c2ccccc2c1O`, for which the AC50 was 57.4 µM (active).

On to `OCCCc1ccccc1`, for which the result was inactive.

In the case of `CC(=O)OCc1ccccc1`, the outcome was inactive.

For `CCNc1nc(NC(C)(C)C)nc(OC)n1`, the outcome was inactive.

Consider `COc1ccc(C(=O)/C(Br)=C\C(=O)O)cc1`, for which the compound was called inactive.

`CN(C)c1ccc2nc3ccc(=[N+](C)C)cc-3sc2c1`: the compound was classed as inactive.

For `O=C1CCCCCCCCCCC1`, the result was inactive.

Consider `O=C(O)CCCC(=O)O`, for which the compound was called inactive.

With `Oc1c(Cl)cc(Cl)c(Cl)c1Cl`, the result was inactive.

On to `N=C1C=CC(=C(c2ccc(N)cc2)c2ccc(N)cc2)C=C1`, for which the AC50 is 24.9 µM (active).

For `CC/C=C\C/C=C\C/C=C\CCCCCCCC(=O)OC`, the compound was classed as inactive.
